From PubChem BioAssay AID1259343 (VanderVen Lab, College of Veterinary Medicine, Cornell …, 2017)
Hit rate of the full screen: of about 6,200 compounds, about 2,900 (47%) were called active. The set was probably picked from earlier hits. This is one part of the list. A number with no mark means an inactive call. No stated cut-off is given here; in the data, active means inhibition above about 50%; inactive means the rest.

Test: Mycobacterium tuberculosis growth inhibition, primary screen (AID 1259343)
Conditions: inhibition: at 10 µM, active compounds read high; outcome: 10 uM

SMILES | inhibition
O=C(O)C1CC=CCC1C(=O)Nc1ccc(N2CCN(c3cccc(Cl)c3Cl)CC2)cc1 (centres undefined) | 21.6%
CCC(C)[C@H]1O[C@]2(CC[C@@H]1C)C[C@@H]1C[C@@H](C/C=C(\C)[C@@H](OC3C[C@H](OC)C(O[C@H]4C[C@H](OC)[C@@H](O)[C@H](C)O4)[C@H](C)O3)[C@@H](C)/C=C/C=C3\CO[C@@H]4[C@H](O)C(C)=C[C@@H](C(=O)O1)[C@]34O)O2 (some centres undefined) | 67.3% (active)
OC(c1ccc(Cl)c(Cl)c1)c1ncc(-c2cccc(F)c2)[nH]1 (centres undefined) | 23.7%
CN(C)N=CC=C1CCC(=Cc2ccc(C(F)(F)F)cc2)C1=O | 8.26%
CN(Cc1ccc(-n2cccn2)cc1)S(=O)(=O)c1cccs1 | 10.7%
c1ccc(CC[P+](c2ccccc2)(c2ccccc2)c2ccccc2)cc1 | 62.6% (active)
Cc1csc(C(C)NCc2ccc(OCC(C)C)cc2)n1 (centres undefined) | 51.6% (active)
N#CC(=Cc1ccncc1)c1nnc2n1CCCCC2 | -11%
O=C(Nc1ccc(-n2cccn2)cc1)C1CCCCN1Cc1cc2ccccc2[nH]1 (centres undefined) | 80.4% (active)
Cc1nc(C(C)C)sc1C(=O)Nc1nc2ccccc2[nH]1 | 100% (active)
NC(COCc1ccccc1)c1csc(Nc2nncc3ccccc23)n1 (centres undefined) | 71% (active)
CNc1ccc(C(=O)N2CCOC(COc3ccc(Cl)c(C)c3)C2)cc1 (centres undefined) | 53% (active)
CCOC(=O)CSc1ncnc2c1nnn2Cc1ccc(F)cc1 | -18.2%
NC1=NC(c2ccc(-c3ccccc3)cc2)n2c(nc3ccccc32)N1 (centres undefined) | 26.9%
Oc1c(C(c2ccc(C(F)(F)F)cc2)N2CCOCC2)ccc2cccnc12 (centres undefined) | 104% (active)
COCCOc1nc(-c2ccc(C(F)(F)F)cc2)n(-c2ccc(NC(=O)C(Cl)c3ccccc3)cc2)n1 (centres undefined) | 19.5%
COc1ccc(-c2ccc(C(=O)N3CCCC(c4ccccc4)CC3)cn2)cc1 (centres undefined) | 36.2%

SMILES | inhibition
N#CC1=C(N)SC(N)=C(C#N)C1c1ccc(-c2ccccc2)cc1 | 14.3%
O=C(NCc1cccc(-c2ncc(-c3ccc(F)cc3)[nH]2)c1)c1cccs1 | 22.9%
c1cc(-c2cc3ccccc3o2)cc(-n2cnnc2)c1 | 74.5% (active)
O=C(CCl)N1CCCc2cc([N+](=O)[O-])ccc21 | 102% (active)
N#Cc1c(Cl)cccc1NCC1CN(Cc2ccccc2)CCO1 (centres undefined) | 57.3% (active)
Clc1cccc(-n2ncc3c(N4CCNCC4)nc(Cc4ccccc4)nc32)c1 | 65.1% (active)
O=C(CC12CC3CC(CC(C3)C1)C2)N=C1N=C2C=CC=CN2Cc2ccccc21 | -15.7%
CC(NC(=O)c1ccccc1F)c1ccc2c(c1)OCCO2 (centres undefined) | 36.9%
c1ccc2oc(N3CCN(Cc4ccc(C5CCCO5)s4)CC3)nc2c1 (centres undefined) | 90.8% (active)
O=C(CSC1=NS(=O)(=O)c2ccccc2N1)Nc1ccccc1 | 31.9%
O=C1CC(c2ccc(Br)s2)c2cnn(C3CCCC3)c2N1 (centres undefined) | 31.2%
COc1ccc(-c2[nH]ncc2CNC(=O)CC2COCCN2)cc1 (centres undefined) | -11.1%
O=C(CN1CCCc2cc(F)ccc21)NCc1ccco1 | 44%
Cc1ccc(C)n1-c1ccsc1C(=O)NC1CCCC1 | 39.9%
O=C(c1csc(COc2ccc(F)cc2F)n1)N1CCCC1 | -0.05%
c1cnc(N2CCN(Cc3csc(-c4cccs4)n3)CC2)nc1 | 40.8%
C=CCn1c(=NC(=O)c2ccc(OC)cc2)sc2cccc(OC)c21 | 39.7%
